22 compounds from PubChem BioAssay (EPA / NIEHS) can be followed below.

Records with an inconclusive call do not appear. The source made the active and inactive calls. Rule for the calls, unless noted: active = hit-call score of the fitted dose curve at least 0.9, where 1 is the maximum; inconclusive = response in the unintended direction; inactive = score below 0.9.

The target in experiment [1] is Oxysterols receptor LXR-alpha (Homo sapiens) (UniProt Q13133). Description: ATG_LXRa_TRANS: Attagene TRANS-FACTORIAL HepG2 Assay for human Liver X Receptor alpha (LXRa) (AID 2282980). The settings on record: HepG2 Attagene TRANS reporter, LXRa transactivation. An outline of the steps: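 In this multiplexed TRANS system, compounds act on HepG2 cells carrying GAL4-UAS reporter units and a receptor-GAL4 fusion for 24 h. Induced reporter RNA is amplified, fluorescently labelled and sized by capillary electrophoresis, with DMSO as baseline.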
Oxysterols receptor LXR-alpha (Homo sapiens), sequence (Q13133 whole entry, looked up, the tested form may be a part): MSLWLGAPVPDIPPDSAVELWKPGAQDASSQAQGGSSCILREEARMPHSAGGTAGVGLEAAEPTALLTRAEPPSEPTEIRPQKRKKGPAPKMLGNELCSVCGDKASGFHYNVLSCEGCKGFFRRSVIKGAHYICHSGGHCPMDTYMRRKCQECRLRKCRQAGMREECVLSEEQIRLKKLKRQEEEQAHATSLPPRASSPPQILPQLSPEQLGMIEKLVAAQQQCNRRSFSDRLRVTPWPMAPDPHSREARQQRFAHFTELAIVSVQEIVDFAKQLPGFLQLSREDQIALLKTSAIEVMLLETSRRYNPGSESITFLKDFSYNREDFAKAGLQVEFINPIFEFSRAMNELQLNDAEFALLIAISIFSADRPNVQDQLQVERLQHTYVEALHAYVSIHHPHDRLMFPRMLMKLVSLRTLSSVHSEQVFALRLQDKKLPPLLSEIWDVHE

Experiment [2] deals with Nuclear receptor subfamily 4 group A member 2 (Homo sapiens) (UniProt P43354). Description: ATG_NURR1_TRANS: Attagene TRANS-FACTORIAL HepG2 Assay for human Nuclear Receptor Related Protein 1 (NURR1) (AID 2282985). To be noted: HepG2 Attagene TRANS reporter, mRNA readout. An outline of the steps: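 HepG2 cells transiently transfected with NURR1-Gal4 chimera and GAL4-UAS reporter units; after 24 hr compound exposure, reporter mRNA quantified by RT-PCR and capillary electrophoresis; gain of signal fitted against DMSO.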
Nuclear receptor subfamily 4 group A member 2 (Homo sapiens), sequence (P43354 whole entry, looked up, the tested form may be a part): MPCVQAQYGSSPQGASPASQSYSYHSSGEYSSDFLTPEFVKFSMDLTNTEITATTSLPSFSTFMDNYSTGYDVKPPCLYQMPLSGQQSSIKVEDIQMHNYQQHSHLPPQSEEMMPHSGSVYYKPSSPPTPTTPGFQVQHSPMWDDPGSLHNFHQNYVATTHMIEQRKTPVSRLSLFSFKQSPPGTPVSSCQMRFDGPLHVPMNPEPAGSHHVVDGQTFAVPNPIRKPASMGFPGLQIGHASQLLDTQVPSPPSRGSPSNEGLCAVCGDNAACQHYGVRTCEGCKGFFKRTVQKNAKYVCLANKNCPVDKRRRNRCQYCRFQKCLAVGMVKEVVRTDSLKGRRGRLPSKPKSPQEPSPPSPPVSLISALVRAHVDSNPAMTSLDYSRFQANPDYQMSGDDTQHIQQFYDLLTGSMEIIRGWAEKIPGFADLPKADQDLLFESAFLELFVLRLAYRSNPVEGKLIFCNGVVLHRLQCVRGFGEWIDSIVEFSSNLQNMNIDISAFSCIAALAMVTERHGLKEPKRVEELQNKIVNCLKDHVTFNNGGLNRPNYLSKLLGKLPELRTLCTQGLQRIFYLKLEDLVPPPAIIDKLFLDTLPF

The target in experiment [3] is Transcriptional activator Myb (Homo sapiens) (UniProt P10242). Description: ATG_Myb_CIS: Attagene CIS-FACTORIAL HepG2 Assay for human Myeloblastosis (Myb) Proto-Oncogene Transcription Factor (AID 2282986; active = hit-call score of the fitted dose curve at least 0.9, where 1 is the maximum; inactive = score below 0.9). The settings on record: HepG2 Attagene CIS-FACTORIAL Myb reporter transcription; actives raise or lower the signal. Put shortly: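 Transiently transfected HepG2 cells carrying a multiplexed cis-promoter reporter set report endogenous Myb activity after 24 h compound exposure. Reporter mRNA is read by RT-PCR with capillary electrophoresis of fluorescent products, fitted bidirectionally against DMSO.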
Transcriptional activator Myb (Homo sapiens), sequence (P10242 whole entry, looked up): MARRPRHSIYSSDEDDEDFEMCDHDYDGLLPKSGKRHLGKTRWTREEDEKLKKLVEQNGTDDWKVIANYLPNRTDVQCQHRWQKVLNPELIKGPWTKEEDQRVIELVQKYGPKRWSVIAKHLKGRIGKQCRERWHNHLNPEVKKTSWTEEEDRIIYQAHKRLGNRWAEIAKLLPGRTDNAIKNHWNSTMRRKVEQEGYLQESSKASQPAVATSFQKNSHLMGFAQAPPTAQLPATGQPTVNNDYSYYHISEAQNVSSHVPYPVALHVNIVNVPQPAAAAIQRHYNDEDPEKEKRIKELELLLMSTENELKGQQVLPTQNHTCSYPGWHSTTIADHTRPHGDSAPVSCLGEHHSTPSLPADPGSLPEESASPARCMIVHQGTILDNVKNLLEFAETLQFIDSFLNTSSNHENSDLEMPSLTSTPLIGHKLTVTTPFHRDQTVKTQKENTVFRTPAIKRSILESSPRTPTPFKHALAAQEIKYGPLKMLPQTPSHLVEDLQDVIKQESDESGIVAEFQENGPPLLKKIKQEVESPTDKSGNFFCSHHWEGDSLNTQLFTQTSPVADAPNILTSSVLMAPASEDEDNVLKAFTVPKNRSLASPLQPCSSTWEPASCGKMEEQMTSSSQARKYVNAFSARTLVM

Experiment [4] has as its target Nuclear respiratory factor 1 (Homo sapiens) (UniProt Q16656). Description: ATG_NRF1_CIS: Attagene CIS-FACTORIAL HepG2 Assay for human Nuclear Respiratory Factor 1 (NRF1) Orphan Gene (AID 2282987; active = hit-call score of the fitted dose curve at least 0.9, where 1 is the maximum; inactive = score below 0.9). The settings on record: HepG2 NRF1 cis-element reporter, Attagene multiplex; actives raise or lower the signal. Put shortly: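 HepG2 cells transiently transfected with multiple cis-regulated reporter units, exposed 24 h. Reporter mRNAs measured by RT-PCR, fluorescent labelling, HpaI digestion and capillary electrophoresis; bidirectional fitting against DMSO.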

The nature of experiment [5]: ATG_NFI_CIS: Attagene CIS-FACTORIAL HepG2 Assay for human Nuclear Factor I (NFI) (AID 2282989; active = hit-call score of the fitted dose curve at least 0.9, where 1 is the maximum; inactive = score below 0.9). To be noted: HepG2 cis-regulatory reporter, NFI response element transcription; actives raise or lower the signal. An outline of the steps: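 Transient MRTU transfection of HepG2 → 24 h chemical dosing → total RNA, oligo(dT) RT → PCR, 6-FAM primer extension, HpaI cut → capillary electrophoresis. Endpoint fitted bidirectionally relative to DMSO.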

For experiment [6], the target named is Oxysterols receptor LXR-beta (Homo sapiens) (UniProt P55055). Nature of the experiment: ATG_LXRb_TRANS: Attagene TRANS-FACTORIAL HepG2 Assay for human Liver X Receptor beta (LXRb) (AID 2282981). To be noted: HepG2 Attagene TRANS GAL4-LXRb reporter, mRNA. An outline of the steps: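 HepG2 cells transiently transfected with GAL4-UAS reporter units for chimeric NR-Gal4 proteins, dosed for 24 h. Reporter transcripts measured by RT-PCR and capillary electrophoresis; gain-of-signal fitting relative to DMSO.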
Oxysterols receptor LXR-beta (Homo sapiens), sequence (P55055 whole entry, looked up, the tested form may be a part): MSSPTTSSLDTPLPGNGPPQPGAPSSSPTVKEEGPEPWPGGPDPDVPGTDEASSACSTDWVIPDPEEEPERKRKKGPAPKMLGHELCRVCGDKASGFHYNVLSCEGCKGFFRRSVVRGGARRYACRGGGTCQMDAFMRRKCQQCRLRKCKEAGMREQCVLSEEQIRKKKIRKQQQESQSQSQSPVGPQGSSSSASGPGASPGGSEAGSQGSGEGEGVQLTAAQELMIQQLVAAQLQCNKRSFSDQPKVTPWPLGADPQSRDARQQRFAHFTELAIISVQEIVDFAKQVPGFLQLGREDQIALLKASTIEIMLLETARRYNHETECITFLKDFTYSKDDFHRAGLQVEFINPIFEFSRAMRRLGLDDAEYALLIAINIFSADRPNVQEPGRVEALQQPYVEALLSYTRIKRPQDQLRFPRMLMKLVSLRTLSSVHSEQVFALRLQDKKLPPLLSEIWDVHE

For experiment [7], the target named is Hepatocyte nuclear factor 4-alpha (Homo sapiens) (UniProt P41235). Description: ATG_HNF4a_TRANS: Attagene TRANS-FACTORIAL HepG2 Assay for human Hepatocyte Nuclear Factor 4 alpha (HNF4a) (AID 2282982). The settings on record: HepG2 HNF4a transactivation reporter, mRNA readout. An outline of the steps: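 HepG2 cells transiently transfected with HNF4a-Gal4 chimera and GAL4-UAS reporter units, dosed for 24 h. Reporter mRNA measured by RT-PCR, fluorescent primer extension and capillary electrophoresis; gain-of-signal fitted relative to DMSO.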
Hepatocyte nuclear factor 4-alpha (Homo sapiens), sequence (P41235 whole entry, looked up, the tested form may be a part): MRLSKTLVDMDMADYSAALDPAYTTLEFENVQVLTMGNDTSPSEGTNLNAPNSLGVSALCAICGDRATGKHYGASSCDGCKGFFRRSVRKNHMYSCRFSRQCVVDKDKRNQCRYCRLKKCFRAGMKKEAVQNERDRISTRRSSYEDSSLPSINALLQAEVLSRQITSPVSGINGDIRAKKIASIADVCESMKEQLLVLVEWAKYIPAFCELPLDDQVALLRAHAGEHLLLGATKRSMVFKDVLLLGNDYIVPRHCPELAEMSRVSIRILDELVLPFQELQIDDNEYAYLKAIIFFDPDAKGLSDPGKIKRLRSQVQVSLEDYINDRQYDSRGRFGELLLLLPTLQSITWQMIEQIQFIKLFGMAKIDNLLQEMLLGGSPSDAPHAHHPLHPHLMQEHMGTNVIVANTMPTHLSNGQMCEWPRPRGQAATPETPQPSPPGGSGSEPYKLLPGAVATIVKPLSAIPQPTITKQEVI

Experiment [8] can be described thus: ATG_M_06_TRANS: Attagene TRANS-FACTORIAL HepG2 Assay for M06 Transcription Factor (Internal Marker) (AID 2282983).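 Note: reporter transcript level by RT-PCR then capillary electrophoresis fluorescence.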 The settings on record: HepG2 Attagene TRANS M06 internal marker reporter. Put shortly:
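Internal-marker background readout from a multiplexed TRANS reporter system in HepG2; 24 h dosing; mRNA induction quantified by RT-PCR plus capillary electrophoresis fluorescence; DMSO as negative control and baseline.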

A short description of experiment [9]: ATG_M_32_TRANS: Attagene TRANS-FACTORIAL HepG2 Assay for M32 Transcription Factor (Internal Marker) (AID 2282984).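 Note: transcript level of a background control reporter unit measured by RT-PCR and capillary electrophoresis.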 The settings on record: HepG2 Attagene TRANS M32 internal marker reporter. Put shortly: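 HepG2 cells transiently transfected with GAL4-UAS reporter units, dosed for 24 hours. Reporter mRNA quantified by RT-PCR, 6-FAM labelling, HpaI digestion and capillary electrophoresis; internal-marker signal fitted upward relative to DMSO.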

Nuclear respiratory factor 1 (Homo sapiens), sequence (Q16656 whole entry, looked up): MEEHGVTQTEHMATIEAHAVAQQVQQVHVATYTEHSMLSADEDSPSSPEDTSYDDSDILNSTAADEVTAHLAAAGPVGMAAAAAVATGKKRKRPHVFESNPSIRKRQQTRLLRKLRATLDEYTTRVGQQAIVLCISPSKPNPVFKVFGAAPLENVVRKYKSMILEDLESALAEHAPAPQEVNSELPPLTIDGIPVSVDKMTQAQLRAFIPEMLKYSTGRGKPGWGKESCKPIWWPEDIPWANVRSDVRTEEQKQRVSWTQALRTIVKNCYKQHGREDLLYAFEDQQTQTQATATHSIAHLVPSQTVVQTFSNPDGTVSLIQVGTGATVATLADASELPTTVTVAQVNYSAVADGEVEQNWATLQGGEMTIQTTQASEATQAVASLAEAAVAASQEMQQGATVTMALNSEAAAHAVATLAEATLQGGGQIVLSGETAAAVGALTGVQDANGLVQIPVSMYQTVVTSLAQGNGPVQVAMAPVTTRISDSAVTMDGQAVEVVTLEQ

As to `CC(O)CN(CCN(CC(C)O)CC(C)O)CC(C)O` (stereo not drawn), the result in [1], in [2], in experiment [3], in [4] and in experiment [5] was inactive.

On to `C=CC(=C)CCC=C(C)C`, for which the outcome in [6], in [7], in experiment [8], in experiment [9], in experiment [2] and in experiment [3] was inactive. The call in experiment [4] and in experiment [5] was inactive.

Consider `O=P(OC(CCl)CCl)(OC(CCl)CCl)OC(CCl)CCl`, for which the compound was classed as inactive in experiment [1], in experiment [8], in experiment [9] and in experiment [4]. Also, the half-maximal activity concentration (AC50) was 32 µM (active) in [2], 144 µM (active) in experiment [3] and 187 µM (active) in experiment [5].

As for `O=C(CCCCCCCCc1cccnc1)N1CCC(C=C(c2ccccc2)c2ccccc2)CC1`, the call in [1], in [8], in [9], in [2], in experiment [4] and in [5] was inactive. The AC50 in experiment [3] was 60.2 µM (active).

For the compound `O=C(O)c1cc(N=Nc2ccc(S(=O)(=O)Nc3ccccn3)cc2)ccc1O`, the compound was classed as inactive in [1], in experiment [7], in [9], in experiment [3], in experiment [4] and in experiment [5].

As to `CC[C@H]1CC[C@H](NCc2cc3c(cc2OC)[C@H]2C[C@H]2C(=O)N3C)[C@H](c2ccccc2)N1`, the outcome in [6], in experiment [7], in experiment [8], in [2], in experiment [3] and in experiment [4] was inactive. Besides, the half-maximal activity concentration (AC50) in experiment [5] is 46.5 µM (active).

Take `Cc1ccc(S(=O)(=O)O)cc1C`: the call in [1], in experiment [7], in experiment [9], in experiment [2], in experiment [3] and in experiment [4] was inactive. Besides, the compound was classed as inactive in experiment [5].

For the compound `O=C(NS(=O)(=O)/C=C/c1ccccc1)c1ccc(F)cc1Cl`, the compound was called inactive in [1], in experiment [9], in experiment [2], in [3], in [4] and in [5].

As to `Nc1ccc(Nc2ccccc2)cc1`, the compound was called inactive in experiment [6], in experiment [7], in experiment [2], in experiment [3], in experiment [4] and in experiment [5].

For `O=C1CCC(N2C(=O)c3ccccc3C2=O)C(=O)N1` (stereo not drawn), the compound was called inactive in experiment [1], in experiment [8], in experiment [9], in experiment [2], in experiment [3] and in experiment [4]. Also, the call in experiment [5] was inactive.

Regarding `CN(C)c1ccc(N=NS(=O)(=O)O)cc1`, the compound was called inactive in [1], in [6], in experiment [8], in experiment [3], in experiment [4] and in experiment [5].

Regarding `CC(C)=CCCC(C)=CC=O`, the compound was classed as inactive in experiment [1], in experiment [7], in experiment [8], in experiment [9], in [3] and in [4]. Moreover, in experiment [5], the compound was called inactive. The AC50 in experiment [2] is 100 µM (active).

Regarding `O=C(O)c1cccc(N(Cc2cccnc2)c2ccc(OC(F)F)c(OC(F)F)c2)c1`, the outcome in experiment [1], in experiment [7], in [8], in experiment [9], in experiment [3] and in [4] was inactive. Also, in [5], the compound was called inactive.

For `CCC(C)(C)C(=O)O[C@H]1C[C@@H](C)C=C2C=C[C@H](C)[C@H](CC[C@@H]3C[C@@H](O)CC(=O)O3)[C@H]21`, the result in experiment [1], in experiment [3], in [4] and in experiment [5] was inactive.

With `CC/C(=C\C(=N/O)C(N)=O)C(C)[N+](=O)[O-]` (stereo not drawn), the compound was classed as inactive in [1], in [9], in [3], in experiment [4] and in experiment [5].

For the compound `Nc1nc2ncc(CNc3ccc(C(=O)N[C@@H](CCC(=O)O)C(=O)O)cc3)nc2c(=O)[nH]1`, the outcome in experiment [1], in experiment [6], in [3], in [4] and in [5] was inactive.

Consider `CCN(C(=O)c1cc(C)cc(OC[C@H](C)Nc2ccncc2)c1)C(C)C`, for which the AC50 in experiment [1] was 0.486 µM (active). Further, the compound was classed as inactive in experiment [8], in experiment [9], in experiment [2], in [3], in [4] and in experiment [5].

Take `COC(=O)c1ccccc1O`: the concentration at half-maximal activity (AC50) is 25.8 µM (active) in experiment [1] and 25.5 µM (active) in [6]. Also, the result in experiment [8], in experiment [9], in experiment [2], in experiment [3], in experiment [4] and in experiment [5] was inactive.

Turning to `COc1ccc(-n2nc(C(F)F)cc2-c2ccc(S(C)=O)cc2)cc1` (stereo not drawn), the compound was called inactive in [1], in experiment [6], in [7], in experiment [9], in [3] and in experiment [4]. Besides, the compound was classed as inactive in experiment [5].

As for `O=C1OC(=O)C2C3C=CC(C3)C12` (stereo not drawn), the call in experiment [1], in experiment [7], in experiment [9], in [3], in experiment [4] and in [5] was inactive.

On to `CCOCCO`, for which the outcome in experiment [8], in [3], in experiment [4] and in experiment [5] was inactive.

Consider `CCCC(=O)OCC`, for which the compound was called inactive in experiment [7], in experiment [2], in [3], in experiment [4] and in experiment [5].
